According to ChEMBL document CHEMBL3433997, “St. Jude Leishmania screening dataset” (2016):

Key:
Type in all cases: functional
[1] = biological target: Solute carrier family 2, facilitated glucose transporter member 1 (Homo sapiens) (UniProt P11166); experiment: ST_JUDE_LEISH: Cytotoxicity at 2uM final concentration against transgenic Leishmania Mexicana promastigotes LmGLUT1 that are glucose transport deficient and complemented with the human glucose transporter GLUT1. Activity is measured by DNA content using SYBR green in vitro
Chain of Solute carrier family 2, facilitated glucose transporter member 1 (Homo sapiens) (P11166 whole entry): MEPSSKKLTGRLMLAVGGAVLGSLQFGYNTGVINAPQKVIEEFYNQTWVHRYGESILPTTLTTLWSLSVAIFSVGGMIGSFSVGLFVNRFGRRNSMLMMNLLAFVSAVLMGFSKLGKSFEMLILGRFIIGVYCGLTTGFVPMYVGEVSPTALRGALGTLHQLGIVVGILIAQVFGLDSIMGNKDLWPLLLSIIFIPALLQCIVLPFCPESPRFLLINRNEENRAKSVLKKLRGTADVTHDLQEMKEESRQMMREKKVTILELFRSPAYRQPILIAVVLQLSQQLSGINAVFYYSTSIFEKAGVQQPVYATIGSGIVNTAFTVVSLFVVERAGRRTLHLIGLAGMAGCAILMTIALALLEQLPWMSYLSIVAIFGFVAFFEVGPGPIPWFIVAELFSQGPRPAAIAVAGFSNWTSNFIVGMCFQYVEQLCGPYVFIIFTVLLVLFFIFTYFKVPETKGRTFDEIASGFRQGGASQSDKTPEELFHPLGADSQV

[2] = biological target: Hexose transporter 1 (Plasmodium falciparum) (UniProt O97467); experiment: ST_JUDE_LEISH: Cytotoxicity at 2uM final concentration against transgenic Leishmania Mexicana promastigotes LmPfHT that are glucose transport deficient and complemented with the Plasmodium falciparum hexose transporter. Activity is measured by DNA content using SYBR green in vitro
[3] = biological target: Glucose transporter (Leishmania mexicana) (UniProt O61059); experiment: ST_JUDE_LEISH: Cytotoxicity at 2uM final concentration against transgenic Leishmania Mexicana promastigotes LmGT2 that are glucose transport deficient and complemented with the L. Mexicana glucose transporter 2. Activity is measured by DNA content using SYBR green in vitro

Structure (SMILES)	inhibition [1] [%]	inhibition [2] [%]	inhibition [3] [%]
CC(N)(Cc1ccc(O)cc1)c1nnn[nH]1 (stereo not given)	-0.06	1.3	-0.23
CCCN1CCCN(Cc2cccc(NC(=O)c3ccc(-c4ccccc4)cc3)c2)CC1	0.74	0.03	-5.12
c1cc(COc2ccc(C3=NCCN3)cc2)nc(COc2ccc(C3=NCCN3)cc2)c1	4.95	5.66	-0.59
COc1ccc2nc3cc(Cl)ccc3c(N)c2c1	15.8	10	3.3
CCn1ccc2c(N3CCCCS3(=O)=O)cc(C(=O)N[C@@H](Cc3ccccc3)[C@H](O)CNC(C)(C)CCCC(C)C)cc21	2.17	1.95	5.14
Cc1ccc(CN2CCCN(Cc3cccc(NC(=O)c4ccc(-c5ccccc5)cc4)c3)CC2)cc1C	3.45	2.98	2.82
Cn1ccnc1CNC(=O)c1ccc(-c2cccc(-c3nc4cc(F)ccc4[nH]3)c2)cc1	-2.64	0.96	1.38
Cc1cccc2nc(-c3ccc(-c4ccc(C(=O)NCCN5CCCC5)cc4)s3)[nH]c12	1.13	0.54	-0.1
CN(C)c1nc(NN=Cc2cc(Cl)ccc2O)nc(Nc2ccc(F)cc2)n1	13	11	10.9
O=C(CCCCCNC(=O)c1ccc(O)c(-c2ccc(Cl)c(Cl)c2)c1)NCc1cccc2ccccc12	2.63	2.12	3.98
O=C(Nc1cccc(N2CCC(NCc3cnn(-c4cccc(F)c4)c3)CC2)c1)c1ccncc1	-0.97	0.64	-0.33
COC(=O)CCCOc1cc(Cc2cnc(N)nc2N)cc(OC)c1OC	7.51	6.32	9.19
N=C(N)c1cc(Cl)cc(NC(=O)Nc2cc(Cl)cc(C(=N)N)c2)c1	2.37	1.25	1.53
CCOC(=O)c1ccc(NC(=O)Nc2ccc(-c3ccc(-c4nc5ccccc5[nH]4)cc3)cc2)cc1	3.64	3.36	3.8
Cc1ccc(CNC(=O)[C@H](CCCN)Nc2nc(NCC3CCCCC3)ncc2C)cc1	3.55	2.8	2.97
